Hits are enriched below; roughly 12% of the tested compounds scored in any of these assays.
PLAP act: activators of human placental alkaline phosphatase; P05187; purified PLAP enzyme, luminescent substrate read-out; stronger effect = higher value; activation fold at 20 µM; actives 1.2% (n = 96,000); AID 696; in the data active = activation fold above about 2
Target sequence (P05187 whole entry, looked up): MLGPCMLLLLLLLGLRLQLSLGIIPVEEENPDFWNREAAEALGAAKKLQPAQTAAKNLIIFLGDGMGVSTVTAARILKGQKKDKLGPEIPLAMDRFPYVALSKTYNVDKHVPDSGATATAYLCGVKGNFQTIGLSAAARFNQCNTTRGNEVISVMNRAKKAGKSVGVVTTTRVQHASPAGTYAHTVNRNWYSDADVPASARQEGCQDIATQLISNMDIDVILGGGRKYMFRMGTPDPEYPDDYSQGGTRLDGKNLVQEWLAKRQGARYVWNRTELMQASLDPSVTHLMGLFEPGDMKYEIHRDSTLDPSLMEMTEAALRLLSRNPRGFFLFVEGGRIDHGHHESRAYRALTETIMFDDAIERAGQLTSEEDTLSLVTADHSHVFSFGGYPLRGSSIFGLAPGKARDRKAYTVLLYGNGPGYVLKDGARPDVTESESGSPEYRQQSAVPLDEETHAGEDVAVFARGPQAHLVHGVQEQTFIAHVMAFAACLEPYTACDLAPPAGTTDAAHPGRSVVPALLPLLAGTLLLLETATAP
D1 mod: D1 dopamine receptor (human) allosteric modulation; HEK293 D1, CRE-luciferase, dopamine EC30 potentiation; actives deviate in either direction; P21728; B-score at 10 µM; actives 5.9% (n = 58,000); AID 641;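 active = luminescence count or its row- and column-corrected plate score outside the 99.7% band of the plate's sample wells, on either side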
hDAT+cocaine: changed human dopamine transporter uptake under cocaine IC80. Q01959. LLC-PK1 hDAT cells, [14C]-dopamine uptake with cocaine IC80; actives deviate in either direction. B-score at 10 µM. actives 1.3% (n = 110,000). AID 449768;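 active = Z score or B-score, a plate-position-corrected score, falls beyond the plate's 99.7% confidence bounds, in either direction; inactive = both scores lie inside the 99.7% bounds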;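 note: scored against the spread of the other compound wells on the same plate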
Cav32 inh: human Cav3.2 channel inhibition, primary screen; Cav3.2-expressing cells, Fluo-4 calcium fluorescence FDSS; stronger effect = lower value; B-score at 10 µM; actives 4% (n = 100,000);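 active = single-dose well whose peak fluorescence ratio is a statistical outlier from its plate by either plate-standardised score or position-corrected B-score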
PostGolgi ctrl: yeast control strain growth, post-Golgi counter-screen. actives 5% (n = 98,000). efflux-deficient yeast background strain, growth absorbance A615, 16 h. inhibition, % at 10 µM. AID 738
PostGolgi yeast: growth inhibition of a yeast mutant, post-Golgi transport screen. actives 0.9% (n = 98,000). post-Golgi transport phenotypic cell assay. inhibition, % at 10 µM;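 note: yeast cells grown in 1536-well plates; yeast grown about 18 h at 30C before absorbance read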
* hit, by the source's call. Cut-off read from the data, not from the text of the source, unless noted: active = inhibition above about 30%; inactive = the rest.

CCCC(=O)c1c(O)[nH]c(=O)[nH]c1=O was read as PLAP act 1.1, D1 mod -1.2, hDAT+cocaine 0.11, Cav32 inh 0.38, PostGolgi ctrl -3 and PostGolgi yeast 1.
Screening CSCCC(N=Cc1c(O)n(-c2ccc(F)cc2)c(=O)[nH]c1=O)C(=O)OC(C)(C)C (centres undefined) returned PLAP act 1.5, hDAT+cocaine 0.79, PostGolgi ctrl 2 and PostGolgi yeast 6.
For CCN1CCN(Cc2nnnn2C(C)(C)C)CC1 the results were PLAP act 1, D1 mod 0.072, hDAT+cocaine -1.1, Cav32 inh 0.22, PostGolgi ctrl 22 and PostGolgi yeast -1.
Cn1c2ccccc2c2c(C(=O)N3CCC4(CC3)OCCO4)cn(C3CCCC3)c(=O)c21 was read as PLAP act 1.4, D1 mod -0.013, hDAT+cocaine 0.93, Cav32 inh 0.27, PostGolgi ctrl 4 and PostGolgi yeast 33*.
Screening C[C@@H]1C2C[C@@]34COC(=O)C3=CC=C[C@H]4[C@@]13C[C@H](c1ccoc1)O[C@@H]3O2 returned hDAT+cocaine -0.6 and Cav32 inh 0.33.
CC1=CC(C)C(COC(N)=O)(COC(N)=O)C(C)C1 (centres undefined) was read as PLAP act 1.3, D1 mod -1.4*, hDAT+cocaine -0.06, PostGolgi ctrl -9 and PostGolgi yeast -1.
`COC(=O)C1=C(c2ccccc2)C[C@@H]2CC[C@H]1N2C(=O)NC1CCCCC1` gave hDAT+cocaine 0.38 and Cav32 inh -1.8.
O=C(COc1ccccc1)N1CCN(Cc2c[nH]c3ccccc23)CC1 was read as PLAP act 1.3, D1 mod -0.78, hDAT+cocaine 0.031, Cav32 inh 0.46, PostGolgi ctrl 16 and PostGolgi yeast -5.
`O=c1[nH]c(=O)n(CCC2=CCCCC2)c(O)c1C=NC1CCN(Cc2ccccc2)CC1` gave PLAP act 1.6, D1 mod -0.96, hDAT+cocaine -0.17, Cav32 inh 1.9, PostGolgi ctrl -5 and PostGolgi yeast -5.
`C/C=C(\C)C(=O)OC1C(C)=C2C(C1OC(=O)CCCCC)C(C)(OC(C)=O)CC(OC(=O)CCC)C1(O)C2OC(=O)C1(C)O` (centres undefined) gave hDAT+cocaine -0.52 and Cav32 inh 4.3*.
`CC(C)NS(=O)(=O)c1ccc(OCC(=O)N2CCN(C)CC2)cc1` gave PLAP act 1.2, D1 mod -0.076, hDAT+cocaine 1.9, Cav32 inh -0.37, PostGolgi ctrl 2 and PostGolgi yeast 4.
Nc1ccccc1C(=O)OCC(=O)N1CCc2ccccc21 was read as PLAP act 1, hDAT+cocaine -0.032, Cav32 inh -0.16, PostGolgi ctrl 6 and PostGolgi yeast 4.
`CC1=NCCc2c1[nH]c1ccccc21` gave hDAT+cocaine -0.042 and Cav32 inh 0.1.
`COc1cc(/C=N/NC(=O)CN2CC(c3ccccc3)CC2=O)ccc1OC(=O)N(C)C` (centres undefined) gave PLAP act 1.2, hDAT+cocaine 1.2, Cav32 inh 0.74, PostGolgi ctrl -6 and PostGolgi yeast -8.
`CC1CN(O)C2CCc3c(no[n+]3[O-])C12O` (centres undefined) gave PLAP act 1, hDAT+cocaine 0.65, Cav32 inh -0.37, PostGolgi ctrl 7 and PostGolgi yeast 6.
For CNCC(=O)c1ccccc1 the results were hDAT+cocaine -0.92 and Cav32 inh -0.002.
`CCCCCCOc1ccc(CN2CCN(C)CC2)cc1` gave PLAP act 1.8, D1 mod -3.5*, hDAT+cocaine -0.36, Cav32 inh 0.25, PostGolgi ctrl 23 and PostGolgi yeast -5.
Screening CN(C)C1(c2nnnn2CCOC(=O)Nc2ccc(Cl)cc2)CCCCC1 returned PLAP act 0.9, D1 mod -0.011, hDAT+cocaine 1.7, Cav32 inh -3*, PostGolgi ctrl 12 and PostGolgi yeast 2.
For CCCCCCn1c(O)c(C=NC2CCN(Cc3ccccc3)CC2)c(=O)[nH]c1=O the results were PLAP act 1.9, D1 mod -3*, hDAT+cocaine -0.18, Cav32 inh -3.3*, PostGolgi ctrl 7 and PostGolgi yeast -4.
`O=c1c(C=NCc2cccs2)c(O)n(C2CCCCC2)c(=O)n1C1CCCCC1` gave PLAP act 0.9, hDAT+cocaine 1.2, Cav32 inh -4.4*, PostGolgi ctrl 7 and PostGolgi yeast 4.
COc1ccc(OCC(=O)N2CCN(Cc3c[nH]c4ccccc34)CC2)cc1 was read as PLAP act 1.6, D1 mod -0.38, hDAT+cocaine 4.3*, Cav32 inh 1.1, PostGolgi ctrl 19 and PostGolgi yeast 12.
For CC[C@@H]1C=CC=CC[C@H](C)[C@@H](O)[C@@H](C)C(=O)[C@H](C)[C@@H](O)[C@H](C)C(=O)[C@H](C)[C@@H](O)[C@H](C)C=CC(=O)O[C@H]2[C@@H](C)[C@@H](CC1)O[C@@]1(CC[C@@H](C)[C@@H](C[C@H](C)O)O1)[C@@H]2C the results were hDAT+cocaine -0.011 and Cav32 inh -0.13.
`CCN1CCN(Cc2ccc(C)cc2)CC1` gave PLAP act 1, D1 mod -0.19, hDAT+cocaine -0.67, Cav32 inh 0.53, PostGolgi ctrl -10 and PostGolgi yeast -3.
`Cn1c(O)c(C=NCCN2CCN(C(=O)c3ccccc3)CC2)c(=O)n(C)c1=O` gave PLAP act 1.9, D1 mod -7.4*, hDAT+cocaine -0.74, Cav32 inh 1.9, PostGolgi ctrl 10 and PostGolgi yeast 6.
C=C(C)[C@@]12OC3(c4ccccc4)O[C@@H]1C1[C@@H]4O[C@]4(CO)[C@@H](O)[C@]4(O)C(=O)C(C)=C[C@H]4[C@@]1(O3)[C@H](C)[C@H]2OC(=O)/C=C/C=C/c1ccccc1 (some centres undefined) was read as hDAT+cocaine -6.3* and Cav32 inh -4.4*.
`Nc1ccccc1C(=O)OCCOc1ccccc1` gave PLAP act 0.6, D1 mod -4.4*, hDAT+cocaine -0.26, Cav32 inh -2.3, PostGolgi ctrl 6 and PostGolgi yeast 3.
Screening N=C(N)c1c(O)n(C2CCCCC2)c(=O)n(C2CCCCC2)c1=O returned PLAP act 1, D1 mod 1.9, hDAT+cocaine 0.72, Cav32 inh 0.18, PostGolgi ctrl 53* and PostGolgi yeast 8.
Screening CCC(C)(C)n1nnnc1CN1CCC(n2c(C)nc3cc(C(F)(F)F)ccc32)CC1 returned hDAT+cocaine 1.3 and Cav32 inh 4*.
CN1CCN(C(=O)COc2ccc(-c3nc4ccccc4s3)cc2)CC1 was read as PLAP act 1.5, D1 mod -4.4*, hDAT+cocaine 1.8, Cav32 inh 1.3, PostGolgi ctrl 12 and PostGolgi yeast 3.
For CCN1CCN(c2ncnc3ccc(Br)cc23)CC1 the results were PLAP act 1.6, D1 mod 1.1, hDAT+cocaine 0.093, Cav32 inh 1, PostGolgi ctrl 32* and PostGolgi yeast -4.
